Assay in all cases: DAPPL (digital affinity profiling via proximity ligation, sequencing); 10 mM Tris-HCl pH 7.5, 50 mM NaCl, 1 mM DTT, 4% glycerol, room temperature, 30 min; GST-TFs on glutathione beads, 16-mer random dsDNA library, 0.1% formaldehyde crosslink after washing; high values mean tight binding
Details in all cases: protein: recombinant; tags: N-terminal GST; dsDNA, one strand shown

One experiment concerns the target T1, GABPA (Homo sapiens, UniProt Q06546 1-454).
T1 sequence: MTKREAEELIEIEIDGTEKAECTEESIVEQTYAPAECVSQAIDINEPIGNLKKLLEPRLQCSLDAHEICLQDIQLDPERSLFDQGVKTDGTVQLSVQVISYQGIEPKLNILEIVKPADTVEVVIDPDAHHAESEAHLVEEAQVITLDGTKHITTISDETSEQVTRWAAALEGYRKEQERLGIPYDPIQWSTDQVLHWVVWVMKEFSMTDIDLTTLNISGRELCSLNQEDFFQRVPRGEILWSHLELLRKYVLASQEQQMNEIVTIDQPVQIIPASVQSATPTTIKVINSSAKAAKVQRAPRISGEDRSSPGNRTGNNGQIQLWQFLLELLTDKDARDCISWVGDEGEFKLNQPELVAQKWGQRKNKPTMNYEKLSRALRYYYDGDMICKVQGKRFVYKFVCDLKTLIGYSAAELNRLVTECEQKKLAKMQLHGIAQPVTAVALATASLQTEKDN
In short, it runs like this: (§1)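 Binding signal is given per hexamer as its read frequency for a factor divided by its frequency in the tag-only sample. GST-fused human transcription factors were expressed in yeast, captured on glutathione beads, barcoded with DNA and pooled with that sample, then incubated with 200 nmole of a 16-mer random double-stranded DNA library in Tris/NaCl/DTT/glycerol buffer for 30 min at room temperature. The pools were then washed, crosslinked, proximity-ligated, amplified by PCR and sequenced on an Illumina NextSeq500.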

In a further experiment the target is ELF1 (Homo sapiens, UniProt P32519 1-619). In short, it runs like this:
as §1

A further experiment concerns the target T2, ELK3 (Homo sapiens, UniProt P41970 1-407).
T2 sequence: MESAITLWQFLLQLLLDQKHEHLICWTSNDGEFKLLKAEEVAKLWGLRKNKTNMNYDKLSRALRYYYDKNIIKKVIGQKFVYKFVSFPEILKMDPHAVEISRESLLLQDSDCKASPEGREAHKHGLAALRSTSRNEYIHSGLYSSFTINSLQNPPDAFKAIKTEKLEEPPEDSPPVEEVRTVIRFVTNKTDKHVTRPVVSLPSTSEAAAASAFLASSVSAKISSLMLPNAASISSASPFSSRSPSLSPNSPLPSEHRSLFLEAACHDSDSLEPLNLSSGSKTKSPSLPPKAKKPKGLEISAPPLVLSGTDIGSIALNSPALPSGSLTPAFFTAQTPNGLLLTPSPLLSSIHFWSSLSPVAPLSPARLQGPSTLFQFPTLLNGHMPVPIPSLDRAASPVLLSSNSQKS
In short, it runs like this:
as §1

The next experiment has as its target T3, FEV (Homo sapiens, UniProt Q99581 1-238).
T3 sequence: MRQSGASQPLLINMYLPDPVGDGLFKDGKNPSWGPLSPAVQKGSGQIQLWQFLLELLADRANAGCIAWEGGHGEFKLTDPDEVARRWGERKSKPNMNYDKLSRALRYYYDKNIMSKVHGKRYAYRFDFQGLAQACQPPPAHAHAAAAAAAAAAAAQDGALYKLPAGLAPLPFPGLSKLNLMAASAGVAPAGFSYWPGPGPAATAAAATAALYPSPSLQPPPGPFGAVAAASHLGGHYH
In short, it runs like this:
as §1

The next experiment deals with T4, SPIC (Homo sapiens, UniProt Q8N5J4 1-248).
T4 sequence: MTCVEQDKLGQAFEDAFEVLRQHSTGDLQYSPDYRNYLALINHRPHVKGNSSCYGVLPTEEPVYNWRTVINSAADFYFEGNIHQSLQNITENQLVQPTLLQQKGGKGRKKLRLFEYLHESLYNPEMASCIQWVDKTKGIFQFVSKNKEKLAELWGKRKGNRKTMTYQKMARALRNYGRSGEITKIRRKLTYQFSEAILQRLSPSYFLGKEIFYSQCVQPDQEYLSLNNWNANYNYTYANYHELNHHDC
In short, it runs like this:
as §1

The next experiment deals with ELF4 (Homo sapiens, UniProt Q99607 1-663). In short, it runs like this:
as §1

A further experiment has as its target T5, ELK4 (Homo sapiens, UniProt P28324-2 1-405).
T5 sequence: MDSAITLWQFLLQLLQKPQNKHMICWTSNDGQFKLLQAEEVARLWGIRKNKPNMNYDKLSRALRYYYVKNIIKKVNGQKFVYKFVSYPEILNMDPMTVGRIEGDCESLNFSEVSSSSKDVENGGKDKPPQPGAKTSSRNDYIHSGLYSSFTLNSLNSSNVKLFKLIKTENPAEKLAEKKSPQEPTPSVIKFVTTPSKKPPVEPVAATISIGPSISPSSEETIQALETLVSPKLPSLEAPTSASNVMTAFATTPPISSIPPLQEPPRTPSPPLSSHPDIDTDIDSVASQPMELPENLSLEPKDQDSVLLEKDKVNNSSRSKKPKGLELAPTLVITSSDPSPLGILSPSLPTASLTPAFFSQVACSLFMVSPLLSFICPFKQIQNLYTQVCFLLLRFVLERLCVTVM
Put shortly:
as §1

The target in a further experiment is ETV1 (Homo sapiens, UniProt P50549 1-477). Put shortly:
as §1

For a further experiment, the target named is T6, ETV3L (Homo sapiens, UniProt Q6ZN32 1-361).
T6 sequence: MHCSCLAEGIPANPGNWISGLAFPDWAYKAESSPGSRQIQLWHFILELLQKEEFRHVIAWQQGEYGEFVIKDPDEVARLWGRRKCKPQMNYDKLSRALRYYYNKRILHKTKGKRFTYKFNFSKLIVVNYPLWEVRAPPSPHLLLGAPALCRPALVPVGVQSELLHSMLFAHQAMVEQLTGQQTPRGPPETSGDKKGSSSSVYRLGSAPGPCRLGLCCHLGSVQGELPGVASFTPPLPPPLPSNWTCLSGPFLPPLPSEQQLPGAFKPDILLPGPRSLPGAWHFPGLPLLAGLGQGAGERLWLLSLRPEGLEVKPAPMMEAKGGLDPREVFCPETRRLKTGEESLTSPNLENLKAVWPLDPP
In short, it runs like this: as §1

The target of another experiment is T7, SPDEF (Homo sapiens, UniProt O95238 1-335).
T7 sequence: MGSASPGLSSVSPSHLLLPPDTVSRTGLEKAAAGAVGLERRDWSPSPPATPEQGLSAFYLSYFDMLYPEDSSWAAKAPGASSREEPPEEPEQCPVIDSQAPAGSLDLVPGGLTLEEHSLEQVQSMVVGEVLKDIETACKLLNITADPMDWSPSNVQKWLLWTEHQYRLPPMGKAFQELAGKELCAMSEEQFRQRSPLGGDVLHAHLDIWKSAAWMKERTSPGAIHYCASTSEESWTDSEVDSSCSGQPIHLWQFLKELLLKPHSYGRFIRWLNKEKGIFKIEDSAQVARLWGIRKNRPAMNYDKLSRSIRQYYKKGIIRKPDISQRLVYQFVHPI
Put shortly:
as §1

The target in the next experiment is T8, ELF5 (Homo sapiens, UniProt Q9UKW6-2 1-255).
T8 sequence: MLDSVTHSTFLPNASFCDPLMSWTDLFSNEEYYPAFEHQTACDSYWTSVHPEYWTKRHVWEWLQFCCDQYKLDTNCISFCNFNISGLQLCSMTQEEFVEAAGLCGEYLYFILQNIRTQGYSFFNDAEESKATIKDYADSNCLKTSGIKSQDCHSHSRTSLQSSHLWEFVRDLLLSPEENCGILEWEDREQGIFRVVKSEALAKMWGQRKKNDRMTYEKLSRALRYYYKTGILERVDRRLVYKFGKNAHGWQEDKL
Put shortly:
as §1

For a further experiment, the target named is T9, ETV3 (Homo sapiens, UniProt P41162-2 1-143).
T9 sequence: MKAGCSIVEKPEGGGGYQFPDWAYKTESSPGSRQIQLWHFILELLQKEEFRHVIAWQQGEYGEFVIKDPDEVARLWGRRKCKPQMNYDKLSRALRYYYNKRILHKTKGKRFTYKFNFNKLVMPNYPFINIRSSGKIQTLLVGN
In short, it runs like this:
as §1

Sequence of ELF1 (P32519 whole entry): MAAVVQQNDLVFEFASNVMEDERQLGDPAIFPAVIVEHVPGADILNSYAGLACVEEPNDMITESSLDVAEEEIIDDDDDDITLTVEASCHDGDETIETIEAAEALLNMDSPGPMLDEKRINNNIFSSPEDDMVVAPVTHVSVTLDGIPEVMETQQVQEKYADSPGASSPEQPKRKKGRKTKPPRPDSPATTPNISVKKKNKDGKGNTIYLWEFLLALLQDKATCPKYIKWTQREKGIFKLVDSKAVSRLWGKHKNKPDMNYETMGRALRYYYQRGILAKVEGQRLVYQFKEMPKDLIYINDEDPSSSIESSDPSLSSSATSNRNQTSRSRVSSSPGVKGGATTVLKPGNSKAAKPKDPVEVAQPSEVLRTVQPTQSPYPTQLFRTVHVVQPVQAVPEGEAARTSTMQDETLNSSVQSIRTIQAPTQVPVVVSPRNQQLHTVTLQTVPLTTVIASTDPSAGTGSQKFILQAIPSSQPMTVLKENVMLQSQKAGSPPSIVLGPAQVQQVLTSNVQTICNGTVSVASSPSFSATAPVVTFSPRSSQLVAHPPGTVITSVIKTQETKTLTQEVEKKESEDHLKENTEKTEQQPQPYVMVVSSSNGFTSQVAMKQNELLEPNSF
Sequence of ETV1 (P50549 whole entry): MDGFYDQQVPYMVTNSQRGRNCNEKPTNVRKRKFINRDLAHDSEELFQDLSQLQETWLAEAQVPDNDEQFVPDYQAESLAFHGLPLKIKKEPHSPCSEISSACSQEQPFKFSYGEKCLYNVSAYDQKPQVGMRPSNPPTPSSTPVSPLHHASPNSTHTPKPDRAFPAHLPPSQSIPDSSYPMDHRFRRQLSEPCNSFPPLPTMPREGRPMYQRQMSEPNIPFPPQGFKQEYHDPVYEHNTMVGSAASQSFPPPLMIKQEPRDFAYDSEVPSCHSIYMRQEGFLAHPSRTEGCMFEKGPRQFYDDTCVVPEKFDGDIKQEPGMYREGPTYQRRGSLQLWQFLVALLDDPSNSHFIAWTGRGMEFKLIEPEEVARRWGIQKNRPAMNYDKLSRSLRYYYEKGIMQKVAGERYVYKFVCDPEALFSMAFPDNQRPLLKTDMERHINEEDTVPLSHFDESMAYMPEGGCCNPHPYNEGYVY
Sequence of ELF4 (Q99607 whole entry): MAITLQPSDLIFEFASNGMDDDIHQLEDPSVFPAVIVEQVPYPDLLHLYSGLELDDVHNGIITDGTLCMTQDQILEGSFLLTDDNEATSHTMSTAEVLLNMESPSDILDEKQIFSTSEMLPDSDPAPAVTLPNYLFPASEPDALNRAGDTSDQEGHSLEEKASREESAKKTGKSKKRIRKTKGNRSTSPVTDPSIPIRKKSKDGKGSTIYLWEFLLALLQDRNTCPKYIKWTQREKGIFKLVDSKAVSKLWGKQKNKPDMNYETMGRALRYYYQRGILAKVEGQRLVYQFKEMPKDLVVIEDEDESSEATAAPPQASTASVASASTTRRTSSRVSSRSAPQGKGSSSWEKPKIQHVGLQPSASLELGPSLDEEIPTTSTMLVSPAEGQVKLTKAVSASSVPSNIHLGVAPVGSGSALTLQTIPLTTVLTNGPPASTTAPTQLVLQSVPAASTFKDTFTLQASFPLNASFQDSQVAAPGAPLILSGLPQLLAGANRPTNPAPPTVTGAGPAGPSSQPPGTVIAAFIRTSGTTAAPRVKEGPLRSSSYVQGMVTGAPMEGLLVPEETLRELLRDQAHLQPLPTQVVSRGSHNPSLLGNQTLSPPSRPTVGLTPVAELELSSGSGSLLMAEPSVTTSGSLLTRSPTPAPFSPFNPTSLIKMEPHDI

In the case of CGCCAC, the binding signal with GABPA was 1.04 fold enrichment (6-mer frequency, TF over GST control); with ELF1, 1.08 fold enrichment (6-mer frequency, TF over GST control); with ELK3 it was 1.04 fold enrichment (6-mer frequency, TF over GST control); with FEV it was 1.11 fold enrichment (6-mer frequency, TF over GST control); with SPIC it was 1.02 fold enrichment (6-mer frequency, TF over GST control); in the experiment with ELF4 it was 1.03 fold enrichment (6-mer frequency, TF over GST control). In addition, the binding signal in the experiment with ELK4 was 1.07 fold enrichment (6-mer frequency, TF over GST control); in the experiment with ETV1, 1.06 fold enrichment (6-mer frequency, TF over GST control); in the experiment with ETV3L it was 1.03 fold enrichment (6-mer frequency, TF over GST control); with SPDEF, 1.05 fold enrichment (6-mer frequency, TF over GST control); in the experiment with ELF5, 1.05 fold enrichment (6-mer frequency, TF over GST control); with ETV3, 1.02 fold enrichment (6-mer frequency, TF over GST control).
Regarding TGTCAG, the binding signal is 1 fold enrichment (6-mer frequency, TF over GST control) with SPIC and 1.02 fold enrichment (6-mer frequency, TF over GST control) with ELK4.

The values above are taken from paper PMC7862700, “An all-to-all approach to the identification of sequence-specific readers for epigenetic DNA modifications on cytosine”.
